KB-V1 cytotox = kills drug-selected multidrug resistant KB-V1 cells | KB-V1 MDR cells viability, CellTiter-Glo, 72 h | AID 1347076 | hit rate 3.4% among 400,000 | Potency, µM (top dose mostly 46.1 µM), most hits filed as cytotoxic; further: nearly all actives have a fitted effect of over 60% in size
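KB-V1 MDR subline cells in DMEM (phenol-red free, 10% FBS) exposed to compounds in qHTS concentration series for 72 h at 37 degrees C. Viability read by CellTiter-Glo luminescence; concentration-effect curves fitted after normalization and correction.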
SW480 rereplic = induces DNA re-replication in SW480 colon adenocarcinoma cells; Potency, µM (doses to about 46.1 µM), most hits filed as activators; SW480 DNA re-replication, Hoechst DNA content imaging, 48 h; hit rate 1.8% among 340,000; further: nearly all actives have a fitted effect of over 55% in size
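SW480 cells exposed to compounds for 48 hr at 37 C, 5% CO2, then Hoechst-stained 40 min. Nuclear DNA content imaged by fluorescence scanning (405 nm excitation, 500-530 nm emission); re-replication scored as increased high-intensity nuclei.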
KB-3-1 cytotox = kills parental KB-3-1 adenocarcinoma cells; AID 1347075; hit rate 1.4% among 400,000; Potency, µM (highest dose often 46.1 µM), hits mostly cytotoxic; KB-3-1 viability, CellTiter-Glo ATP luminescence, 72 h; further: nearly all actives have a fitted effect of over 60% in size
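KB-3-1 cells, DMEM (no phenol red) + 10% FBS; compound by pin transfer, 72 h, 37 °C. Readout: CellTiter-Glo luminescence after 10 min. Data normalized, curve-fitted.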
ELG1 DNA repair = ELG1-dependent DNA repair inhibition | hit rate 2.3% among 330,000 | Potency, µM (top dose mostly 46.1 µM), hits mostly inhibitors | HEK293T ELG1-luciferase reporter, luminescence, 16 h; DNA damage induced by 5-fluorouridine; further: nearly all actives have a fitted effect of over 55% in size
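DMSO vehicle served as the neutral condition. Each well held 2,000 cells given 5-fluorouridine plus compound; after 16 hr at 37 °C/5% CO2, ONE-Glo was added and luciferase measured 30 min later.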
MCF10A rereplic = DNA re-replication induction in MCF 10a cells. Potency, µM (highest dose often 46.1 µM), most hits filed as activators. hit rate 2.9% among 350,000. MCF 10A DNA re-replication, Hoechst nuclear intensity, 48 h. AID 624296; further: nearly all actives have a fitted effect of over 50% in size
Large screens that a line does not name were inactive; ! = not confirmed by another sample. The list is not random: actives were taken first. Their share in the collection is about 8.1%. The call rests on the fitted dose curve; in most records, active means well fitted curve in the direction sought with a large enough effect; inconclusive means small, poorly fitted or top-dose-only effect, or another doubt; inactive means no such curve, though single readings can be large; an effect the other way counts as inactive or inconclusive.

COc1ccc(NC(=O)c2sc3nc(C)cc(C)c3c2N)cc1	SW480 rereplic inconclusive, ELG1 DNA repair inconclusive, MCF10A rereplic inconclusive
O=C(Nc1ccccc1C(=O)NCc1ccc(Cl)cc1)c1ccco1	KB-V1 cytotox 8.2µM, SW480 rereplic inconclusive, ELG1 DNA repair inconclusive
O=C(NNC(=O)c1n[nH]c(=O)c2ccccc12)c1ccc(Br)cc1	MCF10A rereplic inconclusive
COC(=O)CNC(c1ccccc1)c1cc(C)ccc1NC(=O)c1cccc(Cl)c1 (stereo not drawn)	SW480 rereplic inconclusive, ELG1 DNA repair 18µM, MCF10A rereplic inconclusive
CC1CC(C)(C)Nc2ccc(OC(=O)c3ccco3)cc21 (stereo not drawn)	KB-V1 cytotox inconclusive, SW480 rereplic inconclusive, KB-3-1 cytotox inconclusive, ELG1 DNA repair inconclusive, MCF10A rereplic 15µM
CN(Cc1ccccc1)S(=O)(=O)c1ccc(-c2cnc(C3CC3)o2)cc1	none (no result: SW480 rereplic, ELG1 DNA repair, MCF10A rereplic)
Cc1cc(-n2c(C)cc(C(=O)COc3cc(F)ccc3[N+](=O)[O-])c2C)no1	SW480 rereplic 13µM, MCF10A rereplic inconclusive
Cc1ccc2cc(CN(CCN(C)C)C(=S)Nc3ccccc3)c(=O)[nH]c2c1C	SW480 rereplic inconclusive, KB-3-1 cytotox inconclusive, ELG1 DNA repair 9.2µM
Cc1nn2c(NCCN3CCOCC3)c3c(nc2c1-c1ccccc1)CCCC3	KB-V1 cytotox inconclusive, ELG1 DNA repair 16µM, MCF10A rereplic inconclusive
CC/C(=N\NC(=O)CCC(=O)NCc1ccccc1)c1ccc(O)cc1	SW480 rereplic inconclusive, KB-3-1 cytotox 3.3µM, MCF10A rereplic inconclusive
C=CCNC(=O)COC(=O)c1cc(S(=O)(=O)N2CCOCC2)ccc1N1CCCCC1	none
O=S(=O)(N/N=C\c1ccc(-c2ccccc2Cl)o1)c1ccccc1	SW480 rereplic inconclusive, MCF10A rereplic inconclusive
Nc1c(C(=O)CSc2nc3ccccc3o2)c(=O)[nH]c(=O)n1C1CC1	KB-3-1 cytotox 1.3µM, ELG1 DNA repair inconclusive, MCF10A rereplic inconclusive
Cc1ccc2sc(N(CCCN(C)C)C(=O)CCS(=O)(=O)c3ccccc3)nc2c1C	SW480 rereplic inconclusive, KB-3-1 cytotox 16µM, MCF10A rereplic inconclusive
Cc1nn(-c2ccccc2)c(C)c1-c1nnc(-c2c(C)nn(-c3ccccc3)c2C)o1	KB-V1 cytotox 9.2µM
CCOC(=O)N1CCN(CC(O)COc2ccc(OC)cc2C(C)(C)C)CC1 (stereo not drawn)	KB-V1 cytotox 3.7µM
COc1cc2c(C(=O)NCc3ccccn3)cn(C)c(=O)c2cc1OC	none
CCOC(=O)C1CCC(=O)N1Cc1c[nH]c2ccccc12 (stereo not drawn)	none (no result: SW480 rereplic, ELG1 DNA repair, MCF10A rereplic)
COc1ccccc1CN1CC(C(=O)N(CCO)Cc2cccs2)CCC1=O (stereo not drawn)	none
CN(C)C(=S)N=c1ssc(=S)n1Cc1cccnc1	KB-V1 cytotox inconclusive, SW480 rereplic 18.4µM, KB-3-1 cytotox inconclusive, MCF10A rereplic 11.6µM (no result: ELG1 DNA repair)
COC(CN(C(=O)CCl)C(C(=O)NC1CCCCC1)c1ccc(C)cc1)OC (stereo not drawn)	KB-V1 cytotox inconclusive, SW480 rereplic 5.8µM, KB-3-1 cytotox inconclusive
Fc1ccc2nc(Nc3nc4c(F)cccc4s3)sc2c1	KB-V1 cytotox inconclusive, ELG1 DNA repair inconclusive, MCF10A rereplic inconclusive (no result: SW480 rereplic)
COC(=O)c1[nH]c2cc(OC)ccc2c1NC(=O)CN1CCN(c2cccc(C)c2)C(C)C1 (stereo not drawn)	KB-V1 cytotox 21µM, KB-3-1 cytotox inconclusive, ELG1 DNA repair inconclusive, MCF10A rereplic inconclusive
COc1cc(C(=O)N2CCC(NC(=O)C(Cc3ccc(C)cc3)NC(C)=O)CC2)cc(OC)c1OC (stereo not drawn)	none
COc1cccc(C(C2=C(O)CC(C)(C)CC2=O)C2C(=O)CC(C)(C)CC2=O)c1 (stereo not drawn)	ELG1 DNA repair inconclusive
Cc1cccc(NC(=O)[C@H](Cc2c[nH]c3ccccc23)NC(=O)[C@@H]2Cc3ccccc3CN2)c1	SW480 rereplic 21µM, KB-3-1 cytotox 5.8µM, ELG1 DNA repair inconclusive, MCF10A rereplic 16µM
CCOC(=O)C1=CCN(S(=O)(=O)c2cccc(Cl)c2)C1c1ccccc1 (stereo not drawn)	KB-V1 cytotox 18µM (no result: SW480 rereplic, ELG1 DNA repair, MCF10A rereplic)
COc1ccc(/C=C/C(=O)Nc2nnc(C(C)C)s2)cc1OC	ELG1 DNA repair inconclusive
CCN(CC)c1ccc2nc3ccccc3[n+](CC)c2c1	KB-V1 cytotox 9.2µM, SW480 rereplic 3.66µM, KB-3-1 cytotox 3.66µM, ELG1 DNA repair 3.66µM, MCF10A rereplic 11.6µM
COc1cccc(S(=O)(=O)Nc2ccc(C(=O)N3CCN(C(=O)c4ccco4)CC3)cc2)c1	ELG1 DNA repair 18.4µM
CCc1ccc(C(=O)Nc2ccc(OC)c(S(=O)(=O)N3CCOCC3)c2)cc1	KB-V1 cytotox 9.2µM, ELG1 DNA repair inconclusive
CC(C)NC(=S)NC(=O)c1ccc(-c2ccccc2)cc1	KB-V1 cytotox inconclusive, SW480 rereplic inconclusive, KB-3-1 cytotox inconclusive, MCF10A rereplic inconclusive
CCOC(=O)C1Nc2ccccc2C2C(O)C(O)CC12 (stereo not drawn)	SW480 rereplic inconclusive (no result: ELG1 DNA repair)
COC(=O)c1nn(-c2ccccc2)c(=O)cc1O	none
Nc1cc2c3c(cccc3c1)C(=O)N(CCN1CCCC1)C2=O	KB-V1 cytotox 23µM, SW480 rereplic 15µM, KB-3-1 cytotox inconclusive, ELG1 DNA repair inconclusive, MCF10A rereplic inconclusive
COC(=O)C(Cc1ccccc1)NC(=O)CC(C)CC(=O)Nc1ccc(C)cc1 (stereo not drawn)	none
C=CCCC(=O)N1CCC(CCC(=O)NC2CC2)CC1	none
CC(=O)N1Cc2cc(N)ccc2Oc2ccccc21	none
N#C/C(=N\Nc1ccc(S(=O)(=O)N2CCOCC2)cc1)C(N)=S	ELG1 DNA repair inconclusive
Cc1ccc(NC(=S)NNc2ncc(C(F)(F)F)cc2Cl)c(C)c1	ELG1 DNA repair 20.6µM
COc1cc2ccccc2cc1C(=O)N1CC(C)OC(C)C1 (stereo not drawn)	none (no result: ELG1 DNA repair)
CCN(CC)S(=O)(=O)c1ccc2c(c1)c(=O)c(C(=O)NCc1ccc3c(c1)OCO3)cn2C	ELG1 DNA repair inconclusive (no result: KB-V1 cytotox, KB-3-1 cytotox)
Cc1sc2nc(C3CC3)nc(N3CCN(C(=O)c4ccc(F)cc4)CC3)c2c1C	SW480 rereplic inconclusive, ELG1 DNA repair inconclusive, MCF10A rereplic inconclusive
COc1ccc(N2CCN(S(=O)(=O)CCNC(=O)CCCc3ccccc3)CC2)cc1	none
O=c1cc(N2CCCCC2)c(-c2ccccc2)nn1Cc1ccc(F)cc1	KB-3-1 cytotox inconclusive, ELG1 DNA repair inconclusive, MCF10A rereplic inconclusive
COC(=O)c1ccc(-c2nc3cc(Cl)c(N)cc3s2)cc1	SW480 rereplic inconclusive, ELG1 DNA repair inconclusive, MCF10A rereplic 0.65µM
Cc1cccc(C)c1OCCOCCN1CCN(C)CC1	KB-V1 cytotox inconclusive, MCF10A rereplic inconclusive
COc1ccc(CN2C(=O)CCC2(C)C(=O)NCc2cccnc2)c(OC)c1 (stereo not drawn)	none
CCCCC(=O)Nc1cccc(NC(=O)c2cccc(Br)c2)c1	ELG1 DNA repair 7.3µM
Cc1ccc(CNC(=O)c2ccc(-c3nc(CN4CCc5ccccc54)c(C)o3)cc2)cc1	KB-V1 cytotox inconclusive (no result: SW480 rereplic, ELG1 DNA repair, MCF10A rereplic)
CCCCSC1=N/C(=C/c2ccsc2)C(=O)N1c1ccccc1	KB-V1 cytotox 16µM, MCF10A rereplic inconclusive
COc1cc2c(cc1OC)C(C)N(C(=O)c1cc3c(C)cc(C)cc3[nH]1)CC2 (stereo not drawn)	KB-V1 cytotox inconclusive, SW480 rereplic inconclusive, KB-3-1 cytotox inconclusive, ELG1 DNA repair 16.4µM, MCF10A rereplic inconclusive

Screens: PubChem BioAssay, National Center for Advancing Translational Sciences (NCATS)
